# Test results from the supplement of paper PMC8728848.
# Many of the other results were omitted from the sample, so the strongest signals are more common in it than they were.
# Key:
# Experiment in all cases: glycan array binding signal (z-score within array); higher = stronger binding
# Details in all cases: glycan notation: IUPAC condensed, linker removed
# [1] = target: Fuc(a1-2)Gal(b1-3)GalNAc(b1-3)Gal(a1-4)Gal(b1-4)Glc
# In short: (§1)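 From the Consortium for Functional Glycomics database, 3228 arrays were curated, keeping only those whose protein sequence was available. Binding is given as a within-array Z-score averaged across arrays sharing a protein sequence and across linkers. Negative Z-scores can be read as non-binding.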
# [2] = target: Fuc(a1-2)Gal(b1-3)[Fuc(a1-4)]GlcNAc(b1-2)Man(a1-3)[Fuc(a1-2)Gal(b1-3)[Fuc(a1-4)]GlcNAc(b1-2)Man(a1-6)]Man(b1-4)GlcNAc(b1-4)[Fuc(a1-6)]GlcNAc(b1-4)[Fuc(a1-6)]GlcNAc
# In short: as §1
# [3] = target: Fuc(a1-2)Gal(b1-4)GlcNAc(b1-3)[Fuc(a1-3)[Gal(b1-4)]GlcNAc(b1-6)]Gal(b1-4)Glc
# In short: as §1
# [4] = target: Fuc(a1-2)Gal(b1-4)GlcNAc(b1-6)GalNAc
# In short: as §1
# [5] = target: Fuc(a1-2)Gal(b1-4)[Fuc(a1-3)]GlcNAc
# In short: as §1
# [6] = target: Fuc(a1-2)Gal(b1-4)[Fuc(a1-3)]GlcNAc(b1-3)Gal(b1-4)[Fuc(a1-3)]GlcNAc(b1-3)Gal(b1-4)[Fuc(a1-3)]GlcNAc
# In short: as §1
# [7] = target: Fuc(a1-2)[Gal(a1-3)]Gal(b1-3)GalNAc(b1-3)Gal(a1-4)Gal(b1-4)Glc
# In short: as §1
# [8] = target: Fuc(a1-2)[Gal(a1-3)]Gal(b1-3)GlcNAc(b1-2)Man(a1-3)[Fuc(a1-2)[Gal(a1-3)]Gal(b1-3)GlcNAc(b1-2)Man(a1-6)]Man(b1-4)GlcNAc(b1-4)GlcNAc
# In short: as §1
# [9] = target: Fuc(a1-2)[GalNAc(a1-3)]Gal(b1-4)Glc
# In short: as §1
# [10] = target: Fuc(a1-2)[GalNAc(a1-3)]Gal(b1-4)GlcNAc
# In short: as §1
# [11] = target: Fuc(a1-3)[Gal(b1-4)]GlcNAc(b1-3)Gal(b1-4)[Fuc(a1-3)]GlcNAc
# In short: as §1
# [12] = target: Fuc(a1-3)[Gal(b1-4)]GlcNAc(b1-4)Gal(b1-4)[Fuc(a1-3)]GlcNAc(b1-4)Gal(b1-4)[Fuc(a1-3)]GlcNAc
# In short: as §1
# [13] = target: Fuc(a1-3)[Gal(b1-4)]GlcNAc(b1-6)[Gal(b1-3)GlcNAc(b1-3)]Gal(b1-4)Glc
# In short: as §1
# [14] = target: Fuc(a1-3)[Gal(b1-4)]GlcNAc(b1-6)[Neu5Ac(a2-3)Gal(b1-3)]GalNAc
# In short: as §1
# [15] = target: Gal(a1-3)Gal(b1-3)GlcNAc(b1-2)Man
# In short: as §1
# [16] = target: Gal(a1-3)Gal(b1-3)GlcNAc(b1-3)GalNAc
# In short: as §1
# [17] = target: Gal(a1-3)Gal(b1-4)[Fuc(a1-3)]GlcNAc
# In short: as §1
# [18] = target: Gal(a1-4)Gal(b1-3)GlcNAc(b1-2)Man(a1-3)[Gal(a1-4)Gal(b1-3)GlcNAc(b1-2)Man(a1-6)]Man(b1-4)GlcNAc(b1-4)GlcNAc
# In short: as §1
# Gal(b1-2)Gal = target: Gal(b1-2)Gal
# In short: as §1
# [19] = target: Gal(b1-3)GlcNAc(b1-3)GalNAc
# In short: as §1
# [20] = target: Gal(b1-3)GlcNAc(b1-6)GalNAc
# In short: as §1
# [21] = target: Gal(b1-3)[Fuc(a1-4)]GlcNAc
# In short: as §1
# [22] = target: Gal(b1-3)[Neu5Ac(a2-6)]GlcNAc(b1-6)Gal(b1-4)Glc
# In short: as §1
# [23] = target: Gal(b1-4)GalNAc(a1-3)[Fuc(a1-2)]Gal(b1-4)GlcNAc
# In short: as §1
# [24] = target: Gal(b1-4)GlcNAc(b1-2)Man(a1-3)[GlcNAc(b1-2)Man(a1-6)]Man(b1-4)GlcNAc(b1-4)GlcNAc
# In short: as §1
# [25] = target: Gal(b1-4)GlcNAc(b1-2)Man(a1-6)[Man(a1-3)]Man(b1-4)GlcNAc(b1-4)GlcNAc
# In short: as §1
# [26] = target: Gal(b1-4)GlcNAc(b1-2)[Gal(b1-4)GlcNAc(b1-6)]Man(a1-6)[Gal(b1-4)GlcNAc(b1-2)Man(a1-3)]Man(b1-4)GlcNAc(b1-4)GlcNAc
# In short: as §1
binder,measurement,setting,value
OrysaEULS2 (Oryza sativa) (protein) MVYCRANPNYAMTARNGAVVLAPANPKDEYQHWIKDMRWSTSIKDEEGYPAFALVNKATGQAIKHSLGQSHPVRLVPYNPEVMDESVLWTESRDVGNGFRCIRMVNNIYLNFDAFHGDKYHGGVRDGTDIVLWKWCEGDNQRWKIQPYYILEQKLISEEDLNSAVDHHHHHH,glycan array binding signal (z-score),[1],-0.184
same,glycan array binding signal (z-score),[2],-0.187
same,glycan array binding signal (z-score),[3],-0.276
same,glycan array binding signal (z-score),[4],-0.163
same,glycan array binding signal (z-score),[5],-0.191
same,glycan array binding signal (z-score),[6],-0.194
same,glycan array binding signal (z-score),[7],-0.248
same,glycan array binding signal (z-score),[8],-0.081
same,glycan array binding signal (z-score),[9],-0.205
same,glycan array binding signal (z-score),[10],-0.2
same,glycan array binding signal (z-score),[11],-0.27
same,glycan array binding signal (z-score),[12],-0.163
same,glycan array binding signal (z-score),[13],-0.183
same,glycan array binding signal (z-score),[14],-0.16
same,glycan array binding signal (z-score),[15],-0.28
same,glycan array binding signal (z-score),[16],-0.176
same,glycan array binding signal (z-score),[17],-0.216
same,glycan array binding signal (z-score),[18],2.38
same,glycan array binding signal (z-score),Gal(b1-2)Gal,-0.142
same,glycan array binding signal (z-score),[19],-0.179
same,glycan array binding signal (z-score),[20],-0.218
same,glycan array binding signal (z-score),[21],-0.191
same,glycan array binding signal (z-score),[22],-0.179
same,glycan array binding signal (z-score),[23],-0.199
same,glycan array binding signal (z-score),[24],1.37
same,glycan array binding signal (z-score),[25],5.65
same,glycan array binding signal (z-score),[26],1.53
